About 1,100 (0.5%) of roughly 220,000 compounds were called active. Many of the other results were omitted from the sample, so actives are more common in it than they were. Values without a mark were called inactive.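 The calls were made as follows: active = inhibition above about 30% (limit read from the data); inactive = the rest.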
What follows are compounds tested against Neutrophil cytosol factor 1 (Homo sapiens) (UniProt P14598) (assay: p47phox/p22phox peptide binding inhibitors, primary screen, biochemical, uHTS, NADPH oxidase regulatory subunit (AID 1274;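 also: 0% = p47phox with labelled peptide and 100% = labelled peptide alone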)). Settings: fluorescence polarization, 2 h, at 24.7 µM, hits give high values.
Chain of Neutrophil cytosol factor 1 (Homo sapiens) (P14598 whole entry, looked up): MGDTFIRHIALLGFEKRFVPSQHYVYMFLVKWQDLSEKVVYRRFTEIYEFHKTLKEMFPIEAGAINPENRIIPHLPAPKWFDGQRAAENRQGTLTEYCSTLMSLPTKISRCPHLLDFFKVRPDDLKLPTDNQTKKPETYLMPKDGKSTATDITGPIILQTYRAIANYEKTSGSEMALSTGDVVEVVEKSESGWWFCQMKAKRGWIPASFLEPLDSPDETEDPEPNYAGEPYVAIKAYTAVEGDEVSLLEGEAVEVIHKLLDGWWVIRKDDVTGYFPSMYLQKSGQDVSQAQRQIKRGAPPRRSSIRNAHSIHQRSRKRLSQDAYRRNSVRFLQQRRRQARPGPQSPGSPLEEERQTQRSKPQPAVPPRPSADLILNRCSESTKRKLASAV
In the case of `COCc1cc(OC(=O)N(C)C)nc(-c2ccc(C)c(Cl)c2)n1`, the inhibition is reported as -3.02%.
In the case of `O=C(COc1ccc2ccccc2c1)N1CCN(Cc2ccncc2)CC1`, the inhibition is reported as 38.1% (active).
`O=C(Cc1ccccc1[N+](=O)[O-])N1CCN(Cc2ccc3c(c2)OCO3)CC1` showed an inhibition of -1.92%.
With `COC(=O)N(c1ccc(OC)cc1)P1(=S)OCCC(C)O1` (stereo not given) the inhibition was 2.14%.
For `COc1ccccc1CN1CCN(C(=O)Cc2ccccc2)CC1`, the inhibition was 3.15%.
